Consider eight molecules from PubChem BioAssay (NCATS).

Test [1] in a line: Drug repurposing screens with cells derived from glioblastoma tumor samples (AID 1345199). Further: nearly all actives have a fitted effect of over 40% in size. Further: potency means the concentration at half of the fitted maximal effect. On activity, negative = cell killing: on the % scale 0 is the no-effect control and ±100 the full control effect. Conditions: GBM patient neurospheres viability, ATP luminescence, 48 h. The essentials: (§1)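 Primary testing used CD133+ neurospheres from four GBM patients, seven concentrations, 48 h exposure and ATP-based viability; confirmation added three slower-growing patient lines.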
The test system of test [2] is astro (control astrocytes). Described as above. Conditions: viability, ATP luminescence, 48 h; series mostly up to 45.9 µM. Summed up:
as §1

The target in test [3] is Nuclear receptor subfamily 1 group I member 2 (Rattus norvegicus) (UniProt Q9R1A7). Put plainly: qHTS assay for small molecule activators of the rat pregnane X receptor (rPXR) signaling pathway (AID 651751; call rule not given here; further: 0% is about no effect). As to conditions: rPXR reporter cells, luciferase (One-Glo), 24 h. A general note: In qHTS, concentration-response curves come from the screen itself.
A short description of test [4]: qHTS assay for small molecule activators of the human pregnane X receptor (PXR) signaling pathway (AID 720659; call rule not given here; further: 0% is about no effect). As to conditions: DPX-2 HepG2 CYP3A4-luciferase, 24 h; series mostly up to 92.3 µM.
Test [5] in a line: qHTS assay to identify inhibitors of the type 1 interferon - major histocompatibility complex class I in skeletal muscle: Counter screen cell viability and HiBit confirmation (AID 1347412). Further: on the % scale 0 is the no-effect control and ±100 the full control effect; nearly all actives have a fitted effect of over 60% in size. Conditions: iHSKM muscle cells + IFN-b, HiBiT or CellTiter-Glo, 24 h; Viability, at 45.9 µM (top of the series). The essentials:
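HLA-B*08:01–HiBiT knock-in immortalized human myoblasts (C25cl48) stimulated with 4.0 ng/ml human IFN-beta and dosed with compound in a 12-point 1:3 titration (top final 46 uM). After 24 hrs at 37 C, HiBiT lytic luminescence or CellTiter Glo ATP read out.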

Setting [6] is: at 45.9 µM (top of the series), tumour line B.
Where [7] appears, read: at 45.9 µM (top of the series), tumour line D.
Where [8] appears, read: at 46 µM (top of the series), tumour line A.
Where [9] appears, read: at 46.1 µM (top of the series), tumour line C.
The mark [10] stands for this setting: at 20 µM (top of the series), tumour line C.
[11] abbreviates: at 21.2 µM (top of the series), tumour line B.
[12] abbreviates: at 21.2 µM (top of the series), tumour line D.
Setting [13] is: at 21.3 µM (top of the series), tumour line A.

Values without a mark were called inactive. Inconclusive results are not listed. The source made the active and inactive calls. Unless noted, the call rests on the fitted dose curve; in most records, active means well fitted curve in the direction sought with a large enough effect; inconclusive means small, poorly fitted or top-dose-only effect, or another doubt; inactive means no such curve, though single readings can be large; an effect the other way counts as inactive or inconclusive.

Nuclear receptor subfamily 1 group I member 2 (Rattus norvegicus), sequence (Q9R1A7 whole entry, looked up): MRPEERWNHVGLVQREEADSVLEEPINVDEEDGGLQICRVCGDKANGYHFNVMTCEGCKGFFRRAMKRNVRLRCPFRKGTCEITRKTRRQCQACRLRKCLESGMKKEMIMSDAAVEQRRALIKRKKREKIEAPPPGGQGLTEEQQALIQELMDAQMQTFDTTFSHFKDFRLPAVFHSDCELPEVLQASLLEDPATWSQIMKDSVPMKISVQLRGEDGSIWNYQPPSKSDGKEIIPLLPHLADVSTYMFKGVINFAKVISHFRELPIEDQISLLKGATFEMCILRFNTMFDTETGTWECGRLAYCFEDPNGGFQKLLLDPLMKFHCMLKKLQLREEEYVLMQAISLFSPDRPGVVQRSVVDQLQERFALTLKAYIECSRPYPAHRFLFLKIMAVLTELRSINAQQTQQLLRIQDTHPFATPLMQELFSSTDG

Turning to `Cc1cc(O)cc(C)c1Cl`, the activity, negative = cell killing in test [1] (setting [6]) is 0.561%; in test [1] (setting [7]), -6%; in test [1] (setting [8]), -20%; in test [1] (setting [9]), 6.74%. Moreover, the result in test [2] and in test [4] was inactive. The max response in test [3] is 1.15%.
Turning to `COCC(=O)Nc1c(I)c(C(=O)NCC(O)CO)c(I)c(C(=O)N(C)CC(O)CO)c1I` (centres undefined), the activity, negative = cell killing was 5.9% in test [1] (setting [10]), -2.18% in test [1] (setting [11]), -2.4% in test [1] (setting [12]) and -10.5% in test [1] (setting [13]). The molecule was called inactive in test [2].
For `CC(=O)OCC(=O)[C@@]1(O)CC[C@H]2[C@@H]3CCC4=CC(=O)C=C[C@]4(C)[C@@]3(F)[C@@H](O)C[C@@]21C`, in that order: 11.3%, 1.05%, -1.44%, -7.16% and “inactive”.
Take `CC1(C)S[C@@H]2[C@H](N=CN3CCCCCC3)C(=O)N2[C@H]1C(=O)O`: the activity, negative = cell killing in test [1] (setting [6]) is 0.648%; in test [1] (setting [7]) it was 9.1%; in test [1] (setting [8]), -11.3%; in test [1] (setting [9]), -4.3%. Also, the outcome in test [2] was inactive.
As to `CCCCOC(=O)c1ccc(N)cc1`, in test [1] (setting [7]), the activity, negative = cell killing was -24.9%. For the same molecule, the Potency in test [1] (tumour line A) was 11.2 µM (active); in test [1] (tumour line B), 12.6 µM (active); in test [1] (tumour line C) it was 16.4 µM (active). Besides, the result in test [2] and in test [5] was inactive. Moreover, in test [3], the max response was 15.7%.
With `NS(=O)(=O)c1cc2c(cc1C(F)(F)F)NCNS2(=O)=O`, the activity, negative = cell killing is -8.4% in test [1] (setting [10]), 8.4% in test [1] (setting [11]), -16.1% in test [1] (setting [12]) and -5.19% in test [1] (setting [13]). The molecule was called inactive in test [2].
The corresponding values for `CCCCC1(COC(=O)CCC(=O)O)C(=O)N(c2ccccc2)N(c2ccccc2)C1=O` are -5.58%, -15.2%, -10.8%, -29.7% and “inactive”.
For the molecule `COc1cc(C(=O)NCCCCCC(=O)O)cc(OC)c1OC`, the activity, negative = cell killing was -7.31% in test [1] (setting [6]), -8.75% in test [1] (setting [7]), -18.3% in test [1] (setting [8]) and -40.8% in test [1] (setting [9]). For the same molecule, the outcome in test [2] was inactive.
